Source: PubChem (National Center for Advancing Translational Sciences (NCATS))
The list is not random: actives were taken first. Their share in the collection is about 4.8%.
Casp1 inh: caspase-1 (human) inhibition, allosteric or competitive; Caspase-1 enzyme, Ac-WEHD-AFC fluorogenic rate; Potency, µM (top dose mostly 57.5 µM), without a hit: at the highest dose activity change, negative = inhibition, usual class: inhibitors; hit rate 0.03% among 75,000; AID 900;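 note: plate controls were vehicle for no effect and no substrate for full effect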
ERK AVP block: blocks ERK signaling stimulated by vasopressin | Potency, µM (highest dose often 57.5 µM), without a hit: at the highest dose activity, negative = inhibition, most hits filed as inhibitors | HEK293-V1b, vasopressin-stimulated pERK AlphaScreen | hit rate 0.99% among 72,000; note: % is set by controls: 0 for no effect and ±100 for the full control effect; nearly all actives have a fitted effect of over 55% in size
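HEK293 cells stably expressing V1b receptor, seeded overnight in 1% FBS, were treated with compounds for 30 min at 37C, then stimulated 5 min with 25 nM vasopressin; phospho-ERK read by AlphaScreen SureFire after lysis.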
HEK293 cAMP cs: raises cAMP in parental HEK293 cells, TSHR agonist counter-screen | parental HEK293 CNG cAMP sensor, membrane potential fluorescence | Potency, µM (highest dose often 57.1 µM), for the others: at the highest dose activation, actives largely listed as activators | hit rate 2.5% among 73,000 | AID 938; note: % of control where 0% means no effect; nearly all actives have a fitted effect of over 55% in size
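Parental HEK 293 cells stably expressing a cAMP-gated CNG channel were loaded with membrane potential dye containing 100 uM RO 20-1724 for 60 min. Compound added for 30 min; depolarization read as fluorescence intensity at 590 nm.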
15-hLO inh: inhibitors of human 15-lipoxygenase (ALOX15). Potency, µM (titrated, usually from 57.1 µM), without a hit: at the highest dose activity change, negative = inhibition, actives largely listed as inhibitors. hit rate 1.4% among 74,000. purified 15hLO-1, xylenol orange hydroperoxide absorbance. AID 887. P16050; note: % is set by controls: 0 for no effect and ±100 for the full control effect; nearly all actives have a fitted effect of over 55% in size
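Purified human 15hLO-1 (40 nM) in 25 mM Hepes pH 7.5, 0.01% Triton X-100, preincubated 15 min RT with compound, then 50 uM arachidonic acid for 6 min. Hydroperoxide read by ferrous/xylenol orange, 30 min; 573/405 nm absorbance ratio gave progress.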
TSHR ag: activates the human thyroid stimulating hormone receptor; P16473; HEK293-CNG-TSHR cells (CNG channel as cAMP sensor), membrane potential dye, cAMP; Potency, µM (doses to about 57.1 µM), for the others: top-dose activation, most hits filed as activators; hit rate 0.48% among 73,000; AID 926; active = well fitted activation curve with a large enough effect in the main read-out, with a control signal flat, not every such curve was filed as active; inconclusive = small, poorly fitted or top-dose-only effect, or a change in a side signal; inactive = no such curve, though single readings can be large or run the other way; % of control where 0% means no effect;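 note: the control signal comes from parental cells without the receptor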
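cAMP rise detected as CNG-channel membrane depolarization by fluorescent dye (emission 590 nm), 30 min after compound, following 60 min dye loading containing 100 uM RO 20-1724 at room temperature. Cells: TSHR/CNG HEK 293, with parental CNG HEK 293 as control.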
Casp7 inh: caspase-7 (human) inhibition, allosteric or competitive; recombinant caspase-7, Ac-DEVD-AFC fluorescence rate; Potency, µM (highest dose often 57.5 µM), inactives show at the highest dose activity change, negative = inhibition, actives largely listed as inhibitors; hit rate 0.02% among 75,000; AID 889; active = well fitted inhibition curve with a large enough effect in the main read-out, with a control signal flat, not every such curve was filed as active; inconclusive = small, poorly fitted or top-dose-only effect, or a change in a side signal; note: % of control where 0% means no effect
Active calls of the source: *; ? = inconclusive; / = not tested or not shown; [ ] = remark or other dose. Unless noted, calls come from the whole dose curve; as a rule, active = well fitted curve in the direction sought with a large enough effect; inconclusive = small, poorly fitted or top-dose-only effect, or another doubt; inactive = no such curve, though single readings can be large; an effect the other way counts as inactive or inconclusive. Potency is the fitted concentration of half-maximal effect.

SMILES	Casp1 inh	ERK AVP block	HEK293 cAMP cs	15-hLO inh	TSHR ag	Casp7 inh
COc1ccc(Br)cc1C1CC(=O)N2CN(Cc3ccccc3)CSC2=C1C#N (stereo not given)	-7.1%	-9.0%	5.0%	2.51µM*	-1.9%	-18.6%
CC(=O)c1cccc(-n2nnnc2SCC(=O)Nc2cccc(NC(=O)c3ccco3)c2)c1	-0.9%	5.4%	-0.1%	-6.3%	2.0%	0.1%
CCC/C=C(\CCC)C(NC(=O)c1cccs1)c1ccc(C(=O)OC)cc1 (stereo not given)	1.5%	29.4%	12.6µM*	/	?	-2.4%
CCOC(=O)C(CCc1ccccc1)NC(C)C(=O)N1C(C(=O)O)CC2CCCC21 (stereo not given)	1.7%	8.3%	/	3.16µM*	/	-1.8%
C=CCOC(=O)c1[nH]c2c(c1C)C(=O)CC(c1cc(OC)c(OC)c(OC)c1)C2 (stereo not given)	-1.6%	?	?	-3.6%	?	-3.0%
CCOC(=O)c1cc(-c2ccc(N)cc2)sc1N	-0.7%	-31.6%	3.6%	25.1µM*	-8.4%	-2.8%
O=c1oc2ccccc2n1CCn1c2ccccc2c2nc3ccccc3nc21	-14.4%	6.2%	7.94µM*	?	?	-9.1%
Cc1nnc(SCCn2c(N3CCN(c4ccccc4)CC3)nc3c2c(=O)n(C)c(=O)n3C)s1	-1.5%	/	?	?	?	-4.5%
N#CC1=C2SCN(c3ccccc3)CN2C(=O)CC1c1c(Cl)cccc1Cl (stereo not given)	-1.6%	?	1.4%	3.16µM*	-7.4%	-2.3%
Cc1ccc(S(=O)(=O)N(CC(=O)O)c2ccc(Cl)cc2)cc1	-1.9%	/	10.7%	-0.1%	1.3%	-0.1%
Cc1sc2nc(SCC(=O)NCCOCCO)n(C)c(=O)c2c1C	-1.3%	-30.3%	-3.3%[11.4 µM]	-1.3%[11.4 µM]	-1.0%[11.4 µM]	0.2%
COc1cc(C2/C(=C(/O)c3ccc(F)cc3)C(=O)C(=O)N2CCCC(=O)O)ccc1O (stereo not given)	0.1%	18.5%	-1.1%[2.29 µM]	16.2%	20.6%	0.6%
CCOc1ccc2nc(N3CCC(C(=O)N4CCN(c5ccccn5)CC4)CC3)sc2c1	-1.3%	20µM*	10.9%	1.4%	7.6%	-11.6%
c1ccc(-c2oc3ncnc(NCCCn4ccnc4)c3c2-c2ccccc2)cc1	-7.3%	25.1µM*	?	2.5%	?	1.7%
COc1ccccc1-c1ccc2ncnc(N3CCNCC3)c2c1	0.5%	3.3%	11.9%	4.2%	10.7%	-3.4%
COc1nc2c(C)cccc2cc1-c1noc(-c2ccncc2)n1	0.5%	-12.0%	12.0%	15.2%	/	0.2%
CC(=O)c1c(C)[nH]c(C(=O)OCCCCN2C(=O)c3ccccc3C2=O)c1C	-0.5%	12.6µM*	22.6%	-1.2%	/	0.9%
Cc1nc2ccccc2c(=O)n1NS(C)(=O)=O	1.9%	-7.0%	5.5%	-6.0%	-0.6%	0.3%
O=C(O)CCSc1nc2ccccc2n1CCOc1ccccc1	0.2%	?	24.7%	3.1%	8.4%	0.6%
O=C(Nc1c2c(nn1-c1ccc(Cl)cc1)CS(=O)(=O)C2)c1ccc2c(c1)OCO2	-1.6%	-22.5%	25.1µM*	-17.9%	?	-1.8%
O=C(c1cccnc1)N1CCCc2ccccc21	0.3%	-32.0%	-0.2%[11.4 µM]	-5.5%[11.4 µM]	2.6%[11.4 µM]	0.3%
C[C@@H](C(=O)Nc1ccc2ccccc2c1)[C@H]1C[C@]1(C)[C@H](NS(=O)(=O)c1ccc2ccccc2c1)c1ccccc1	0.9%	6.2%	4.3%	/	-5.4%	-1.8%
COCCNC(=O)CSc1nc2ccc(N3CCOCC3)cc2c(=O)n1CCc1ccccc1	?	-11.5%	3.5%	-26.4%	0.7%	-23.8%
CCOC(=O)c1ccc(N2C(=O)c3n[nH]c(C)c3C2c2ccc(O)cc2)cc1 (stereo not given)	-0.4%	-27.0%	2.8%	?	28.7%	2.2%
Cn1c(=O)[nH]c(=O)c2c1nc(Br)n2CCCSc1nc2ccccc2o1	-6.1%	31.6µM*	?	-1.0%	?	-1.9%
SMILES	Casp1 inh	ERK AVP block	HEK293 cAMP cs	15-hLO inh	TSHR ag	Casp7 inh
CCCSc1oc(-c2ccco2)nc1S(=O)(=O)c1ccccc1	-2.5%	-0.5%	25.1µM*	-6.3%	?	-6.1%
CCOC(=O)CSC1=C(C#N)C(c2ccccc2F)C(C(C)=O)=C(C)N1 (stereo not given)	-9.2%	1.8%	?	-16.5%	?	-2.5%
CSC1=C(C#N)C(c2cccc(Br)c2)CC(=O)N1 (stereo not given)	1.0%	20µM*	7.6%	-17.2%	-1.7%	-1.1%
c1cncc(-c2cc(NCc3cccs3)ncn2)c1	0.7%	-24.6%	14.2%	25.1µM*	2.4%	-3.2%
O=c1cc(CSc2nnc(-c3cccs3)n2Cc2ccccc2)nc2sc3ccccc3n12	-4.8%	12.6%	10µM*	-18.7%	?	-20.4%
COc1ccc2nc(SCC(=O)N(C)C3CCCCC3)c(C#N)cc2c1	/	44.8%	25.1µM*	-16.1%	?	?
Cc1c(NC(=O)C(C)Sc2nc3ccccc3c(=O)n2CCO)c(=O)n(-c2ccccc2)n1C (stereo not given)	1.0%	10.9%	-4.0%	-0.8%	2.3%	-1.7%
COc1ccc(C(=O)N2CCC3(CC2)CN(CC(C)C)C3)cc1	-6.2%	-8.6%	-2.8%	7.5%	16.0%	0.9%
Cc1ccc(-c2nc(=S)c3c(n2Cc2ccco2)CCCC3)cc1	-5.1%	/	2.51µM*	-4.9%	?	-0.5%
O=C(c1ccco1)c1nnn(Cc2ccccc2)c1-c1ccccc1	-3.9%	21.1%	31.6µM*	-7.6%	?	-3.8%
CCCn1c(C)nc2c(NCCN(C)C)nc(C)nc21	2.4%	2.2%	0.2%	25.1µM*	3.5%	-0.5%
COC(=O)c1ccc(OC)c(CSc2nnc(COc3ccccc3)o2)c1	-8.9%	1.4%	12.6µM*	-11.3%	?	-6.4%
CN1CCN(c2ncc3nc(-c4cccc(C#N)c4)c(=O)n(CCc4ccccc4)c3n2)CC1	/	-19.9%	?	-11.6%	?	?
N#Cc1nc(COc2ccc(F)cc2)oc1N1CCC(Cc2ccccc2)CC1	2.4%	17.0%	3.98µM*	-10.4%	?	-0.9%
O=C1Cc2ccccc2C(=O)N1CCc1ccccc1	5.01µM*	5.7%	9.0%	-11.4%	0.1%	6.31µM*
COc1ccc(CCNC(=O)CN2CCN(c3cccc(Cl)c3)CC2)cc1OC	-2.0%	20µM*	?	-5.7%	?	-0.3%
c1ccc(CNC2=NCCCCC2)cc1	-0.2%	15.9%	3.3%	6.2%	0.3%	-0.5%
CCOC(=O)c1ccccc1NC(=O)CSc1nc2ccccc2o1	-4.9%	-10.2%	25.1µM*	-9.8%	?	-2.2%
COC(=O)c1ccc(CSc2nc(-c3ccc(OC)cc3)nc3c2c(=O)n(C)c(=O)n3C)o1	3.0%	9.4%	10.6%	2.4%	5.3%	0.0%
